# Screening results deposited in PubChem by Broad Institute.
# This excerpt belongs to a sample that is enriched for hits.
# Tgondii IFNg – inhibitors of Toxoplasma gondii growth with IFN-gamma; Toxoplasma gondii growth in IFN-gamma-treated host cells; active compounds read low; activity change, negative = inhibition, % (concentration not given with the values); 69,000 compounds, 3.8% hits; in the data active = activity change below about -70%, passing the limit was not always enough;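 also: host cells are HeLa cells infected with Toxoplasma gondii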
# The depositor's hits bear a star; i = inactive; ! = a repeat was not active.
SMILES,Tgondii IFNg
O=C(C1CCC1)N1CCc2cc(-c3csc(C4CC4)n3)ccc21,-10
Cc1cc(C(=O)N2CCC3OCCN(CCN(C)C)C3CC2)c(C)o1 (centres undefined),271
O=C(Nc1cccc(Cl)c1)c1c(O)c2cccnc2n(-c2cccc(F)c2)c1=O,-32
COc1ccccc1NC(=O)CN1CCC2(CC1)N=C(c1cccc(C)c1)C(=O)N2,35
O=C(c1ccc2onc(-c3coc(-c4ccccc4)n3)c2c1)N1CCCO1,183
O=C(NCc1ccccc1Cl)c1c(O)c2cccnc2n(-c2ccc(F)cc2)c1=O,115
CC(C)CN1C(=O)CCc2cc(NC(=O)CCc3ccccc3)ccc21,-98*
O=C(Nc1ncc(SCCN2CCCC2)s1)[C@]1(c2ccc(S(=O)(=O)C3CC3)cc2)C[C@H]1C1CCCCC1,-73*
C=CC(=O)N1CCC[C@@H](n2nc(-c3ccc(Oc4ccccc4)cc3)c3c(N)ncnc32)C1,-79*
C[C@@H]1CN([C@@H](C)CO)C(=O)c2c(c3ccccc3n2C)-c2ccccc2CO[C@H]1CN(C)Cc1cccc(C(F)(F)F)c1,-66
CCN1c2cc(C)ccc2-n2cccc2C12CCN(C(=O)Nc1ccc(F)c(Cl)c1)CC2,0
Cc1c(C(=O)NCC(c2ccc3c(c2)OCO3)N(C)C)nnn1-c1ccccc1 (centres undefined),-25
CC(C)CCN1C2(CCN(C(=O)NC3CCCC3)C2)c2ccccc2S1(=O)=O (centres undefined),-87*
COc1ccccc1CC(=O)Nc1ccc(-c2nc(Cn3nc(C)cc3C)c(C)o2)cc1,-80*
COc1cc2c(cc1OC)-c1nnc(C)n1C(C)(C)C2,2
O=C(O)CC1CCC2(CC1)CCN(C(=O)c1ccccc1F)CC2,1
COc1ccc(CNC(=O)C2CCCN(c3cc(C)nc4ncnn34)C2)cc1 (centres undefined),-7
Cc1ccc(NC(=O)[C@H]2C[C@H](C(=O)O)CN(Cc3cccc(F)c3C)C2)cn1,18
Nc1ncnc(SCc2c(Cl)cccc2Cl)n1,-81*
CCCN1CCN(C(=O)c2nc(-c3ccc(C)cc3)n3c2CCCCC3)CC1,240
COc1ccc(N2C(=O)CN(C(=O)c3cccc(Cn4nc(C)cc4C)c3)CC23CCCC3)cc1,-49
CCC(CC)n1nc(C)cc1NC(=O)CCn1nnnc1C,-44
COC(=O)c1c(NCc2ccc(F)cc2F)c2cccc(Cl)c2[nH]c1=O,-76*
CCS(=O)(=O)c1cccc(-c2cc(C(=O)NC3CCN(C)CC3)c(C)c3[nH]c4ncc(C)cc4c23)c1,-80*
COC(=O)c1c(NCc2ccc(F)cc2F)c2cc(F)ccc2[nH]c1=O,6
SMILES,Tgondii IFNg
COc1cc(C)c(S(=O)(=O)NCCc2cnccn2)cc1C(C)C,1
COc1ccc(CC2CN(C(=O)c3cc4cccc(C)c4o3)CCO2)cc1 (centres undefined),-48
Nc1cc(-c2cnc3ccccc3n2)c2cc[nH]c2n1,-90*
COCCN1C(=O)CO[C@H]2CN(C(=O)C3CCOCC3)C[C@@H]21,-3
COc1cc(NC(=O)Cn2ncc3c(N4CCC(C)CC4)ncnc32)cc(OC)c1OC,13
Cc1ccc(C(=O)Nc2nccnc2C(=O)N2CCC(N3CCCCC3)CC2)cc1,-5
C[C@@H]1CCCCO[C@H](CN(C)C(=O)Nc2ccc(C(F)(F)F)cc2)[C@H](C)CN([C@H](C)CO)C(=O)c2cc(NS(=O)(=O)c3cn(C)cn3)ccc2O1,-83*
CO[C@H]1/C=C\C=C(/C)C(=O)NC2=CC(=O)C(NCCN(C)C)=C(C[C@@H](C)C[C@H](OC)[C@H](O)[C@@H](C)/C=C(\C)[C@@H]1OC(N)=O)C2=O,-82*!
CS(=O)(=O)N1CCn2cc(Cn3cncn3)nc2C1,-67
CN1C(=O)CCC12CCCN(C(=O)Cc1ccsc1)C2 (centres undefined),-54
COc1ccc(NC(=O)c2ccc(-c3ccc(-c4noc(C)n4)cc3C)cc2)cc1N1CCN(C)CC1,-72*!
O/N=C/c1ccc(-c2ccc(O)c(F)c2)c(Cl)c1O,-87*
O=C(Cn1ncc2c(N3CCCC3)ncnc21)NCc1ccc(F)cc1,-61
Cc1ccc(S(=O)(=O)Nc2ccc3c(c2)C(=O)N([C@@H](C)CO)C[C@@H](C)[C@@H](CN(C)S(=O)(=O)c2cccs2)OCCCC[C@@H](C)O3)cc1,-99*
Cc1cc(C)c(-c2cncc(C(=O)N3CCCCC3)n2)c(C)c1,2
CCCN1C(=O)CCc2cc(NC(=O)C(CC)c3ccccc3)ccc21 (centres undefined),-82*
Cc1onc(-c2ccccc2)c1NC(=O)NCc1csc(-c2cccs2)n1,7
COc1ccc(CC2(CO)CCN(c3ncnc4c3CCC4)CC2)cc1,-50
COc1ccc(S(=O)(=O)N2CCCc3ccccc32)cc1,-113*
Cc1cccc(-c2ccc([C@H]3[C@H]4CN(S(=O)(=O)c5ccccc5F)CCCCN4[C@H]3CO)cc2)c1,-40
Cc1nnc(CN(C)C(=O)CC2COc3ccc(C(=O)N(C)C)cc3N2C)o1 (centres undefined),1
Cc1oc(C2CCN(S(=O)(=O)c3ccc(C#N)cc3)CC2)nc1C(=O)N1CCOCC1,-11
COc1cc(OC2CCN(C)CC2)ccc1Nc1ncc2c(n1)n(C1CCCC1)c(=O)n2C,-59
Cc1ccc2nc(CCc3ccc(NC(=O)CCC4CCCO4)cc3)[nH]c2c1 (centres undefined),98
CCc1nc(OCC(=O)Nc2cc(Cl)ccc2Cl)c2ccccc2n1,-38
SMILES,Tgondii IFNg
c1ccc(CCNc2nnns2)cc1,-97*
COc1ccc(-c2nc3c(s2)CN(C(=O)Nc2ccccc2OC)CC3)cc1,7
COc1ccc(C(=O)Nc2ccc3nc(C)c(C)nc3c2)cc1OCc1ccccn1,11
COCCN1C(=O)CCc2cc(NC(=O)c3ccc(C)cc3)ccc21,-5
CCc1ocnc1C(=O)Nc1ccccc1SCc1ccccc1F,-8
CN(Cc1cccnc1)C1CCN(C(=O)c2cccs2)C(C(=O)O)C1 (centres undefined),1
CS(=O)(=O)N1Cc2nc(C(=O)NCc3ccccc3)oc2C1,-44
CCCCC(=O)Nc1cc2nc(CCCC)n(Cc3ccccc3Cl)c2nc1C,-57
Cn1cc(C2c3nc[nH]c3CCN2Cc2cccc3cccnc23)cn1 (centres undefined),12
CCOc1ccc(S(=O)(=O)Nc2ccc3c(c2)CCC(=O)N3CC(C)C)cc1,-56
COc1cc2nc(-c3ccccc3)nc(N3CCCC3)c2cc1OC,-9
CC(C)(C)c1nc2ccccc2c2nnc(SCc3ccccn3)n12,-79*
Cc1noc(-c2ccnc(-n3ncc(C(=O)NCCc4c[nH]c5ccccc45)c3C)c2)n1,3
CN1CCN(CCOc2cc(OC3CCOCC3)c3c(Nc4c(Cl)ccc5c4OCO5)ncnc3c2)CC1,16
CCN1CCc2nc(N3CCOCC3)nc(NC3CC3)c2C1,2
C=C[C@H]1CN2CC[C@H]1C[C@@H]2[C@H](O)c1ccnc2ccc(OC)cc12,-16
CCOCC1CC2(CCN(Cc3cnn(C)c3)CC2)CO1 (centres undefined),-51
Cc1ccc(Oc2ncccc2CNC(=O)C2Cc3ccccc3C(=O)N2)cn1 (centres undefined),-3
C[C@H](CO)N1C[C@H](C)[C@H](CN(C)C(=O)c2ccncc2)OCCCC[C@H](C)Oc2ccc(NS(=O)(=O)c3cccs3)cc2C1=O,-47
CCn1ccc2cc(S(=O)(=O)N3CCCC(C(=O)NCc4cccnc4)C3)ccc21 (centres undefined),-58
COC(=O)c1cc(CN2CCN(c3ncnc4ccccc34)CC2)cs1,-55
CCCN(Cc1cccc(Cl)c1)C(=O)c1ccoc1,-3
O=C(CC1CC1)NCc1cc(=O)n2c(n1)CNCCC2,73
O=C(CN1C(=O)CCc2cc(Br)ccc21)Nc1ccc2c(c1)OCO2,91
